Test results taken from PubChem BioAssay (EPA / NIEHS).
Records with an inconclusive call do not appear. Activity calls are given as the source filed them. Rule for the calls, unless noted: active = hit-call score of the fitted dose curve at least 0.9, where 1 is the maximum; inactive = score below 0.9.

How the values were obtained:
[1] = ATG_Sox_CIS: Attagene CIS-FACTORIAL HepG2 Assay for human SRY-box transcription factor (SOX) (AID 2282960); details: HepG2 Attagene cis-factorial SOX reporter, mRNA; actives raise or lower the signal
Procedure, shortened: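 Cells were transfected with reporter constructs under cis-regulatory promoters, then exposed to chemicals for 24 h. Reporter transcripts were quantified by fluorescence after RT-PCR and capillary electrophoresis; activity was fitted in both directions against DMSO.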

[2] = molecular target: Transcription factor Sp1 (Homo sapiens) (UniProt P08047); experiment: ATG_Sp1_CIS: Attagene CIS-FACTORIAL HepG2 Assay for human Specificity Protein 1 (Sp1) (AID 2282961); details: HepG2 Sp1 cis-reporter transcription, actives raise or lower the signal
Sequence of Transcription factor Sp1 (Homo sapiens) (P08047 whole entry, looked up): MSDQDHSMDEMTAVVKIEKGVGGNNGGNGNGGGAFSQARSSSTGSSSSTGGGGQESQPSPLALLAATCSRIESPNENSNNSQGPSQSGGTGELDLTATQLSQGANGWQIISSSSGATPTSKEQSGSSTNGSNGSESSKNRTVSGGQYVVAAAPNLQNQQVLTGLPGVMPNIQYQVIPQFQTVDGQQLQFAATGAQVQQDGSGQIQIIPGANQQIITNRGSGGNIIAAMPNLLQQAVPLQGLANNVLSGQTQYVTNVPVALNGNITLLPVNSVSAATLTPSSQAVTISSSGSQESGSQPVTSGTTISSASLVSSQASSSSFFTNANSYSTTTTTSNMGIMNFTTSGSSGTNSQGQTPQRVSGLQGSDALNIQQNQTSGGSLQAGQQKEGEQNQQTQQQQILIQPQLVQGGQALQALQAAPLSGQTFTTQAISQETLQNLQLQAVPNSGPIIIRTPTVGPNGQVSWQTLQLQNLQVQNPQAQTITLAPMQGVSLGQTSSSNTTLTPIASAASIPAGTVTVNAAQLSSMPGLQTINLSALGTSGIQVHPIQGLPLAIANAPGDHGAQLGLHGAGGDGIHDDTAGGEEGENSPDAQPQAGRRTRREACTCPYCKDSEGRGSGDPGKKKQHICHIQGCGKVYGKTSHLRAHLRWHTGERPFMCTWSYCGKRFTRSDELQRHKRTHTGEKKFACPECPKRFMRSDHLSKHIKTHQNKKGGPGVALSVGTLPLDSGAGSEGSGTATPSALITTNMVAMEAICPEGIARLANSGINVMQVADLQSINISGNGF
Procedure, shortened: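 Measures mRNA induction of an Sp1-linked reporter in HepG2 cells 24 h post-dosing. Multiplexed reporters read by RT-PCR and capillary electrophoresis; DMSO serves as negative control and baseline.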

[3] = ATG_SREBP_CIS: Attagene CIS-FACTORIAL HepG2 Assay for human Sterol Regulatory Element Binding (SREBP) (AID 2282962); details: HepG2 Attagene cis-factorial SREBP reporter, mRNA; actives raise or lower the signal
Procedure, shortened: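 Readout: fluorescent reporter-transcript peaks resolved by capillary electrophoresis after RT-PCR. Cells were human HepG2 carrying transfected cis-promoter reporter constructs, dosed for 24 h. Gain or loss of signal was fitted against DMSO controls.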

[4] = molecular target: Signal transducer and activator of transcription 3 (Homo sapiens) (UniProt P40763); experiment: ATG_STAT3_CIS: Attagene CIS-FACTORIAL HepG2 Assay for human Signal Transducer and Activator of Transcription 3 (STAT3) (AID 2282963); details: HepG2, Attagene cis-factorial STAT3 reporter transcription; actives raise or lower the signal
Sequence of Signal transducer and activator of transcription 3 (Homo sapiens) (P40763 whole entry, looked up, the tested form may be a part): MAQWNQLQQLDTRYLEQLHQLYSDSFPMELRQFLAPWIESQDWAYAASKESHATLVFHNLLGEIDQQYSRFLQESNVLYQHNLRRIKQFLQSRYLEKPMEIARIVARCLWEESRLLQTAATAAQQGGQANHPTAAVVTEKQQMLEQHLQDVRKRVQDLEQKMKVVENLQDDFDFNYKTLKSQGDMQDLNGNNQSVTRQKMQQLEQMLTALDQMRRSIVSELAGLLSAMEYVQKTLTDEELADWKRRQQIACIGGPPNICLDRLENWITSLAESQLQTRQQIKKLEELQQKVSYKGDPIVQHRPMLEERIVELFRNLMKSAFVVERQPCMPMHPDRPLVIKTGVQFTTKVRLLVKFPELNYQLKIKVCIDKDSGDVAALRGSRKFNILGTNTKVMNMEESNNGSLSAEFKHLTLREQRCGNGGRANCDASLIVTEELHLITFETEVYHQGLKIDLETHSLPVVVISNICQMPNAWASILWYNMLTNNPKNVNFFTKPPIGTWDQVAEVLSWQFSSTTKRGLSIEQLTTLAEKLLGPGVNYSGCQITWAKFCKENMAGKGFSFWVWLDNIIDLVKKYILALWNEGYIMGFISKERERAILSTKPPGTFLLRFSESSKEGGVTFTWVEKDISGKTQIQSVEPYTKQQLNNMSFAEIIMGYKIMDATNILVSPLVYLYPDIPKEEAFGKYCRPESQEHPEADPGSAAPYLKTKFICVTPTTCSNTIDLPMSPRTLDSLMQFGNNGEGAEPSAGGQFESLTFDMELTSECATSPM
Procedure, shortened: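 Readout: fluorescent reporter mRNA fragments resolved by capillary electrophoresis. Setup: HepG2 transfected with MRTUs reporting endogenous transcription-factor activity, dosed 24 h. Gain or loss of signal fitted bidirectionally against DMSO control.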

[5] = ATG_TA_CIS: Attagene CIS-FACTORIAL HepG2 Assay for human TA Basal Promoter (AID 2282964); details: HepG2 Attagene CIS-factorial TA basal promoter reporter; actives raise or lower the signal
Procedure, shortened: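 Steps: transfect HepG2 with MRTUs; dose 24 h; isolate RNA, DNase-treat, reverse-transcribe; PCR and FAM-label reporter cDNA; digest with HpaI 2h at 37 C; run capillary electrophoresis. Activity fitted both directions against DMSO.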

[6] = ATG_TCF_b_cat_CIS: Attagene CIS-FACTORIAL HepG2 Assay for human T-Cell-Factor with beta-catenin (TCF/b-cat) (AID 2282965); details: HepG2 TCF/beta-catenin cis-reporter transcription, actives raise or lower the signal
Procedure, shortened: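 Cells of the HepG2 line carry transiently transfected reporter units whose promoters respond to endogenous factors. Twenty-four hours post-dosing, reporter mRNA induction is measured by fluorescent RT-PCR and capillary electrophoresis, with DMSO as baseline.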

[7] = ATG_TAL_CIS: Attagene CIS-FACTORIAL HepG2 Assay for human TAL Basal Promoter (AID 2282966); details: HepG2 Attagene cis-factorial TAL promoter reporter; actives raise or lower the signal;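 note: background control endpoint measuring basal TAL promoter reporter mRNA not a specific factor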
Procedure, shortened: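 Basal-promoter background-control endpoint from a multiplexed HepG2 reporter panel. Cells were exposed 24 h, then reporter mRNA was read by RT-PCR/CE fluorescence and fitted in both directions relative to DMSO.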

[8] = ATG_TGFb_CIS: Attagene CIS-FACTORIAL HepG2 Assay for human Transforming Growth Factor (TGF) (AID 2282967); details: HepG2 Attagene CIS TGFb reporter, mRNA transcription; actives raise or lower the signal
Procedure, shortened: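 Cells were dosed for 24 hours, after which total RNA was reverse-transcribed and reporter sequences amplified, labeled and sized by capillary electrophoresis. Activity was fitted in both directions against DMSO.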

[9] = molecular target: Nuclear receptor subfamily 1 group I member 3 (Homo sapiens) (UniProt Q14994); experiment: ATG_CAR_TRANS: Attagene TRANS-FACTORIAL HepG2 Assay for human Constitutive Androstane Receptor (CAR) (AID 2282969; active = hit-call score of the fitted dose curve at least 0.9, where 1 is the maximum;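 note: activators raise reporter mRNA above DMSO so AC50 marks induction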); details: HepG2 Attagene TRANS-FACTORIAL CAR reporter
Sequence of Nuclear receptor subfamily 1 group I member 3 (Homo sapiens) (Q14994 whole entry, looked up, the tested form may be a part): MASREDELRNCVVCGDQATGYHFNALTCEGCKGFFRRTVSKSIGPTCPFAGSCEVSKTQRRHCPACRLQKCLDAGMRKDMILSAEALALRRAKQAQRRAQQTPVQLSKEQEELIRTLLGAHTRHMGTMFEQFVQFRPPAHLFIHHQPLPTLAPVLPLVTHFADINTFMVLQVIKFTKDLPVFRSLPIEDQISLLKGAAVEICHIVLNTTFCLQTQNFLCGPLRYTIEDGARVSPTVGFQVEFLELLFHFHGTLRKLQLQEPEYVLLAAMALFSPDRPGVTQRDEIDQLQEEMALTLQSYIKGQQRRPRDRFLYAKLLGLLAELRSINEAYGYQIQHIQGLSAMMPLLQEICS
Procedure, shortened: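 Transiently transfected HepG2, multiplex TRANS reporters (CAR-Gal4 chimera driving GAL4-UAS reporter). 24 h dosing. Readout: reporter transcript by RT-PCR + capillary electrophoresis, fluorescence intensity; positive direction vs DMSO.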

[10] = molecular target: X-box-binding protein 1 (Homo sapiens) (UniProt P17861); experiment: ATG_Xbp1_CIS: Attagene CIS-FACTORIAL HepG2 Assay for human X-box Binding Protein 1 (XBP1) (AID 2282972); details: HepG2 XBP1 cis-element reporter, Attagene multiplex; actives raise or lower the signal
Sequence of X-box-binding protein 1 (Homo sapiens) (P17861 whole entry, looked up, the tested form may be a part): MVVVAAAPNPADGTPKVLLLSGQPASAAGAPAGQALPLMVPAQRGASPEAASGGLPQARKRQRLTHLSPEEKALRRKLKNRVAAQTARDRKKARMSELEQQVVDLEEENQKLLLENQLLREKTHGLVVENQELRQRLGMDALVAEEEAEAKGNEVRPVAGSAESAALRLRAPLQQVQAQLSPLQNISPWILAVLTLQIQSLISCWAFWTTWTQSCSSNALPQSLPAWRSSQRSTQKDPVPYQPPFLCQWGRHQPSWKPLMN
Procedure, shortened: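 Read-out: fluorescent reporter mRNA fragments resolved by capillary electrophoresis after RT-PCR. Human HepG2 liver cells carried transfected cis-promoter reporter units and were exposed to chemicals for 24 hours. Gain or loss of signal fitted relative to DMSO baseline.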

[11] = ATG_RORE_CIS: Attagene CIS-FACTORIAL HepG2 Assay for human RAR-related Orphan Receptor Element (RORE) (AID 2282959); details: HepG2 Attagene cis-factorial RORE reporter, mRNA; actives raise or lower the signal
Procedure, shortened: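 Multiplexed reporter assay measuring mRNA induction from a cis promoter element in transiently transfected HepG2 cells after 24 h treatment. Detection via RT-PCR and capillary electrophoresis fluorescence; DMSO serves as baseline.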

[12] = ATG_VDRE_CIS: Attagene CIS-FACTORIAL HepG2 Assay for human Vitamin D Receptor Element (VDRE) (AID 2282968); details: HepG2 VDRE cis-reporter transcription, actives raise or lower the signal
Procedure, shortened: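 Transient MRTU transfection of HepG2, 24 h compound exposure. Readout: reporter transcripts via RT-PCR and capillary electrophoresis, fluorescence. Bidirectional fit vs DMSO.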

[13] = ATG_PPRE_CIS: Attagene CIS-FACTORIAL HepG2 Assay for human Peroxisome Proliferator-activated Response Element (PPRE) (AID 2282958); details: HepG2 PPRE cis-element reporter, Attagene transcription factor profiling; actives raise or lower the signal
Procedure, shortened: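 Transcript-level reporter induction in transfected HepG2 cells after 24 h chemical exposure, quantified by fluorescence from RT-PCR products separated by capillary electrophoresis.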

[14] = molecular target: Estrogen receptor (Homo sapiens) (UniProt P03372); experiment: ATG_ERa_TRANS: Attagene TRANS-FACTORIAL HepG2 Assay for human Estrogen Receptor alpha (ERa) (AID 2282970; active = hit-call score of the fitted dose curve at least 0.9, where 1 is the maximum); details: HepG2 Attagene TRANS ERa GAL4 reporter, mRNA
Sequence of Estrogen receptor (Homo sapiens) (P03372 whole entry, looked up, the tested form may be a part): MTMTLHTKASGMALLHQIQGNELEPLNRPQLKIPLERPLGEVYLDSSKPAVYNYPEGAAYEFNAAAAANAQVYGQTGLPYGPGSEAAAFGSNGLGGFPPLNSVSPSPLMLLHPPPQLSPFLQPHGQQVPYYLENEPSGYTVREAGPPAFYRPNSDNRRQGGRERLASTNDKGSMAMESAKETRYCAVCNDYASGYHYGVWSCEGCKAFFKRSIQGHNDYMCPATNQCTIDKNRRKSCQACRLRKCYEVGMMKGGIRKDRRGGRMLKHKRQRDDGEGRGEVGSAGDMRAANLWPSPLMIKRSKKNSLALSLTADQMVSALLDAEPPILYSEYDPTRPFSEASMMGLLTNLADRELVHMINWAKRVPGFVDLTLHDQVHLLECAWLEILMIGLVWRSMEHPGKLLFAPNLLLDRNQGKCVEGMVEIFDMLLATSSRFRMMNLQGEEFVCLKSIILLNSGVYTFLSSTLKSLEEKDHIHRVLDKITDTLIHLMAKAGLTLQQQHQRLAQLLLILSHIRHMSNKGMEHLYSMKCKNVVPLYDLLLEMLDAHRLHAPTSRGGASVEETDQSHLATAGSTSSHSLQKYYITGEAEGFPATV
Procedure, shortened: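 Gal4-fusion ERa transactivation, measured as reporter transcript level in transiently transfected HepG2 cells. Exposure 24 h; RT-PCR plus capillary electrophoresis with fluorescence detection.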

[15] = ATG_M_19_TRANS: Attagene TRANS-FACTORIAL HepG2 Assay for M19 Transcription Factor (Internal Marker) (AID 2282974; active = hit-call score of the fitted dose curve at least 0.9, where 1 is the maximum); details: HepG2 Attagene TRANS-FACTORIAL M19 internal marker reporter
Procedure, shortened: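 After transfection of HepG2 with GAL4-UAS-driven reporter constructs, cells are dosed for 24 h. Total RNA is reverse-transcribed, reporter sequences PCR-amplified and labelled, then HpaI-digested and sized by capillary electrophoresis.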

[16] = ATG_GAL4_TRANS: Attagene TRANS-FACTORIAL HepG2 Assay for GAL4 (Internal Marker) (AID 2282976; active = hit-call score of the fitted dose curve at least 0.9, where 1 is the maximum); details: HepG2 Attagene TRANS GAL4 internal marker reporter
Procedure, shortened: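 Background-control readout: GAL4-UAS reporter transcript in transiently transfected HepG2 cells after 24 h compound exposure. Measured by RT-PCR, 6-FAM primer extension, HpaI digest and capillary electrophoresis; gain-of-signal fit versus DMSO.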

[17] = molecular target: Glucocorticoid receptor (Homo sapiens) (UniProt P04150); experiment: ATG_GR_TRANS: Attagene TRANS-FACTORIAL HepG2 Assay for human Glucocorticoid Receptor (GR) (AID 2282978; active = hit-call score of the fitted dose curve at least 0.9, where 1 is the maximum;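 note: activators score as hits since higher reporter transcript over DMSO is fitted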); details: HepG2 Attagene TRANS GR reporter, mRNA transcription
Sequence of Glucocorticoid receptor (Homo sapiens) (P04150 whole entry, looked up): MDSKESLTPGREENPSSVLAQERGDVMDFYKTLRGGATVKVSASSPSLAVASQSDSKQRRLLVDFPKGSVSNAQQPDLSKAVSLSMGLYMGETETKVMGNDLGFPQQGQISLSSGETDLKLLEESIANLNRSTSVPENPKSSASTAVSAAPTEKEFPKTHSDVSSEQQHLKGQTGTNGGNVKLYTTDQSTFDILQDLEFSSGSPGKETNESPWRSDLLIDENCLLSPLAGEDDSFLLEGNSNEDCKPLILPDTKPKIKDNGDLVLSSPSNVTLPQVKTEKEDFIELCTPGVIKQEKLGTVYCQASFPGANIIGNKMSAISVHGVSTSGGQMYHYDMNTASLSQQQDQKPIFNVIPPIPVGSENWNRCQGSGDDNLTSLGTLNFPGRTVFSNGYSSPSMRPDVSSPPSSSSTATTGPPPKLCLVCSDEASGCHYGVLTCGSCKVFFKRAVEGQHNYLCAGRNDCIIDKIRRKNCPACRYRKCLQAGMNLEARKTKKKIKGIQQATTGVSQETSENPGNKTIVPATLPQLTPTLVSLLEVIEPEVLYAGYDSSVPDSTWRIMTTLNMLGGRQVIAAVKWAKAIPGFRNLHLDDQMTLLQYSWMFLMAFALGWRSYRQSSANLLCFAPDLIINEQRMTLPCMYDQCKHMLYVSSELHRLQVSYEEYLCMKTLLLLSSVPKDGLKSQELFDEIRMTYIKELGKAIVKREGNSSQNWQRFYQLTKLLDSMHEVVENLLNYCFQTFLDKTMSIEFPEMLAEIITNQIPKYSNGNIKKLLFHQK
Procedure, shortened: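 Multiplexed TRANS reporter system, HepG2; 24 h exposure; RNA → oligo(dT) RT → reporter-specific PCR → 6-FAM primer extension → HpaI cut → CE fluorescence. Gain-of-signal vs DMSO.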

[18] = molecular target: Estrogen-related receptor gamma (Homo sapiens) (UniProt P62508); experiment: ATG_ERRg_TRANS: Attagene TRANS-FACTORIAL HepG2 Assay for human Estrogen-Related Receptor gamma (ERRg) (AID 2282977; active = hit-call score of the fitted dose curve at least 0.9, where 1 is the maximum;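 note: hits increase reporter signal over DMSO so potencies reflect activators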); details: HepG2 Attagene TRANS reporter, ERRg transactivation
Sequence of Estrogen-related receptor gamma (Homo sapiens) (P62508 whole entry, looked up, the tested form may be a part): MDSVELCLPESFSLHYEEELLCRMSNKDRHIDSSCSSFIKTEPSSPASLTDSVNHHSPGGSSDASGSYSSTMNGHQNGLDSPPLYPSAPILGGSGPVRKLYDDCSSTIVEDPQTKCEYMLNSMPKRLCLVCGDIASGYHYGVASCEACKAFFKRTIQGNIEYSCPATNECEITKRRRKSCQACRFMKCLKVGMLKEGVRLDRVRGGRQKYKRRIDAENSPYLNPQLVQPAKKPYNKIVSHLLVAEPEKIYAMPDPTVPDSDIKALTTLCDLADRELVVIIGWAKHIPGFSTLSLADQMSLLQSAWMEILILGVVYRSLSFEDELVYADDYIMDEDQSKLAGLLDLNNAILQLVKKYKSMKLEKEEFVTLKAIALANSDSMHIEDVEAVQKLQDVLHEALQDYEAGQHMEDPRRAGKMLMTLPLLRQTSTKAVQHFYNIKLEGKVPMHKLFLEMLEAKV
Procedure, shortened: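 Exogenous NR-Gal4 chimera activity was assessed in HepG2 cells bearing transfected GAL4-UAS reporters. After 24 h dosing, total RNA underwent RT-PCR, fluorescent primer extension and HpaI digestion before capillary electrophoresis, with gain of signal scored against DMSO.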

Measured: AC50

CCN(C(=O)c1cc(C)cc(OC[C@H](C)Nc2ccncc2)c1)C(C)C
active: [3] 18.2 µM
inactive: [1] | [2] | [4] | [5] | [6] | [7] | [8] | [9] | [10]

CCCCCCc1ccc(O)cc1O
active: [11] 42 µM | [6] 47.8 µM | [12] 38.7 µM | [10] 55.3 µM
inactive: [1] | [2] | [3] | [4] | [5] | [7]

CCOCCO
not listed: [9] | [13] | [14] | [15] | [16] | [17] | [18]
inactive: all other assays above

CCC(C)(C)C(=O)O[C@H]1C[C@@H](C)C=C2C=C[C@H](C)[C@H](CC[C@@H]3C[C@@H](O)CC(=O)O3)[C@H]21
active: [3] 0.0317 µM
not listed: [8] | [9] | [17] | [18]
inactive: all other assays above

CC(C)=CCC/C(C)=C/CO
not listed: [9] | [13] | [14] | [15] | [16] | [17] | [18]
inactive: all other assays above

CC(C)(O)c1coc(S(=O)(=O)NC(=O)Nc2c3c(cc4c2CCC4)CCC3)c1
active: [12] 44.5 µM
not listed: [8] | [13] | [14] | [18]
inactive: all other assays above

O=C(NS(=O)(=O)/C=C/c1ccccc1)c1ccc(F)cc1Cl
not listed: [12] | [16] | [17]
inactive: all other assays above

O=C(OC[C@H]1O[C@@H](OC(=O)c2cc(O)c(O)c(OC(=O)c3cc(O)c(O)c(O)c3)c2)[C@H](OC(=O)c2cc(O)c(O)c(OC(=O)c3cc(O)c(O)c(O)c3)c2)[C@@H](OC(=O)c2cc(O)c(O)c(OC(=O)c3cc(O)c(O)c(O)c3)c2)[C@@H]1OC(=O)c1cc(O)c(O)c(OC(=O)c2cc(O)c(O)c(O)c2)c1)c1cc(O)c(O)c(OC(=O)c2cc(O)c(O)c(O)c2)c1
not listed: [8] | [13] | [14] | [15] | [16] | [17] | [18]
inactive: all other assays above

CC(C)=CCCC(C)CCO (configuration not stated)
active: [6] 167 µM | [14] 34 µM
not listed: [9] | [12] | [16] | [17] | [18]
inactive: all other assays above

O=C(O)c1cccc(N(Cc2cccnc2)c2ccc(OC(F)F)c(OC(F)F)c2)c1
active: [13] 25.1 µM | [6] 100 µM
not listed: [8] | [9] | [14] | [15] | [17]
inactive: all other assays above
